Records with an inconclusive call do not appear. A number with no mark means an inactive call. The call rests on the fitted dose curve; in most records, active means well fitted activation curve with a large enough effect; inconclusive means small, poorly fitted or top-dose-only effect; inactive means no such curve, though single readings can be large or run the other way.
On the % scale 0 is the no-effect control and ±100 the full control effect.

Chain of Rap guanine nucleotide exchange factor 4 (Homo sapiens) (Q8WZA2 whole entry, looked up): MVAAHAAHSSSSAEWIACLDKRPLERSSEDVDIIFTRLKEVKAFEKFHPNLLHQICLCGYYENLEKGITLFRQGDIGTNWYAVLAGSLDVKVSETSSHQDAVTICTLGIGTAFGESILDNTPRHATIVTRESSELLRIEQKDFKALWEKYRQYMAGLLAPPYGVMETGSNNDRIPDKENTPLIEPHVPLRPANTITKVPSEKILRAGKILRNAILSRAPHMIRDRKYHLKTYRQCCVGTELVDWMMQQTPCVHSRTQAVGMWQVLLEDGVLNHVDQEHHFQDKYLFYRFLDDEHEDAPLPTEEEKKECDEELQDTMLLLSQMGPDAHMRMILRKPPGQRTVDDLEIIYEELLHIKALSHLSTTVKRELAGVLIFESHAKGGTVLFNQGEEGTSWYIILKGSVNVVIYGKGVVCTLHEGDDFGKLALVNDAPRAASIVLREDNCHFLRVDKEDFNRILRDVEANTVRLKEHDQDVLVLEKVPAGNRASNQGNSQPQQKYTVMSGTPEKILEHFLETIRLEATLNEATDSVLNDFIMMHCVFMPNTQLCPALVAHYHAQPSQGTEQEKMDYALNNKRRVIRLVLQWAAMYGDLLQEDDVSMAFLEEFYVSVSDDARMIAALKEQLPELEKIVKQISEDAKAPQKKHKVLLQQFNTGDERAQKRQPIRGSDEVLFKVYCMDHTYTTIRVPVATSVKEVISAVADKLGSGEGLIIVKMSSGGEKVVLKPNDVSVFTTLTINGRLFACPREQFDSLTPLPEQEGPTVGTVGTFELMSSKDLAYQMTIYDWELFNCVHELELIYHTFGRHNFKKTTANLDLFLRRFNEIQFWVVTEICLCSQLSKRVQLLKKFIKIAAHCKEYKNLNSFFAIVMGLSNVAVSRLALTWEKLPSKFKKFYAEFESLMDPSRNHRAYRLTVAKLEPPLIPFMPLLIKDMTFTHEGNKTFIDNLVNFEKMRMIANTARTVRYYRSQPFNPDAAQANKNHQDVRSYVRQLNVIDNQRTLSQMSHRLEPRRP

This assay addresses Rap guanine nucleotide exchange factor 4 (Homo sapiens) (UniProt Q8WZA2). As to the kind of experiment: Confirmatory qHTS for agonist of cAMP-regulated guanine nucleotide exchange factor 4 (EPAC2) (AID 1645884). Further: nearly all actives have a fitted effect of over 65% in size. As to conditions: EPAC2 GEF activity, Rap1B-BODIPY-GDP fluorescence; series mostly up to 154 µM; activation: at the top concentration. In general terms: qHTS replaces the single test concentration by a dilution series.
With `Cc1cccn2cc(CCNC(=O)c3ccco3)nc12`, the activation is 4.04% [at 17.1 µM, percent relative to cAMP agonist control].
In the case of `Cn1c(C(O)c2ccc(Br)cc2)nc(Cl)c1Cl` (stereo not drawn) it was -7.53% [at 17.1 µM, percent relative to cAMP agonist control]; in that of `O=C(c1ccccc1)c1coc2ccc(O)c(Cl)c12`, 4.32% [at 17.1 µM, percent relative to cAMP agonist control].
In the case of `CCc1nnc(NS(=O)(=O)c2ccc(NCc3cc(Cl)ccc3O)cc2)s1` it was -0.696% [at 17.1 µM, percent relative to cAMP agonist control]; in that of `O=c1c2cc([N+](=O)[O-])cc([N+](=O)[O-])c2[nH]n1-c1ccccc1`, 3.37% [at 17.1 µM, percent relative to cAMP agonist control].
`COC(=O)COc1ccc(C(c2c(C)[nH][nH]c2=O)c2c(C)[nH][nH]c2=O)cc1`: the “activation” value is 8.62%.
In the case of `COc1ccc(CNC(=S)N/N=C/c2ccc(OC)c(OC)c2)cc1` it was 3.18%; in that of `O=S(=O)(O)c1cccc(N=Nc2c(O)ccc3ccccc23)c1`, -30.8%.
In the case of `COc1nc(C)cc(C)c1S(=O)(=O)c1ccc(Cl)cc1` it was 6.22% [at 17.1 µM, percent relative to cAMP agonist control]; in that of `O=C1NC(=S)S/C1=C\c1ccc(SCc2ccccc2)o1`, 2.88%.
In the case of `Cc1ccc(S(=O)(=O)NCCC(=O)N2CCC(Cc3ccccc3)CC2)cc1` it was 3.1% [at 17.1 µM, percent relative to cAMP agonist control]; in that of `COC(=O)c1cc2occc2n1Cc1cccc(C)c1`, 11.8%; in that of `Cc1ccn2c(=O)c(NC(=O)c3ccc(Br)o3)c(C)nc2c1`, 4.58% [at 17.1 µM, percent relative to cAMP agonist control].
For `COc1ccc(/C=N/Nc2nnc(C)n2N)cc1OC(C)=O`, the “activation” value is 3.57%.
In the case of `COc1cc(NC(=O)C2CCCCC2)c(OC)cc1NC(=O)CN1CCCCC1` it was 4.14% [at 17.1 µM, percent relative to cAMP agonist control]; in that of `COc1ccc2nc3oc(C(=O)Nc4cccc(C(F)(F)F)c4)cc3cc2c1`, 0% [at 83.8 µM, percent relative to cAMP agonist control]; in that of `COc1cc(CNc2ccc(O)cc2)cc(Br)c1OCc1ccccc1`, 15.3%.
Take `Cc1ccc(C(=O)N2CCN(c3ccccc3)CC2)cc1S(=O)(=O)N1CCOCC1`: the “activation” value was 4.8%.
In the case of `O=C(C1=C(O)C(=O)N(c2nc3ccc(Cl)cc3s2)C1c1ccco1)c1ccco1` (stereo not drawn) it was -50.7%.
In the case of `CCC(COC)Oc1cc(NCc2ccccc2)c2ncn(C(C)C)c2c1` (stereo not drawn) it was 0%; in that of `C/C(=N\NC(=O)c1cc(O)ccc1O)c1cccc(NC(=O)c2ccc(Cl)cc2)c1`, -20.6%.
On to `COc1ccc(C2CC(c3cccs3)=NN2C(=O)c2ccco2)cc1OC` (stereo not drawn), for which the activation is 4.11% [at 17.1 µM, percent relative to cAMP agonist control].
In the case of `CCCCNC(=O)c1cc(-c2ccc3c(c2)OCO3)on1` it was -11.8%.
In the case of `COc1ccc(Cl)cc1-n1c(=S)sc2c(=O)[nH]c(SCC(=O)NCCC(C)C)nc21` it was -16%; in that of `O=C(c1ccco1)N(CCC(c1ccccc1)c1ccco1)Cc1ccccc1` (stereo not drawn), 1.75% [at 17.1 µM, percent relative to cAMP agonist control]; in that of `CCN(CC(=O)Nc1ccccc1OC)C(=O)c1ccc(N(C)S(=O)(=O)c2ccc(C)cc2)cc1`, 1.86%.
In the case of `COc1cccc(CN(C)CC(=O)Nc2c(C)cccc2C(C)C)c1` it was 9.26% [at 17.1 µM, percent relative to cAMP agonist control].
On to `Cc1cccc(C)c1Nc1nn2c(=O)c3cc4c(cc3nc2s1)OCO4`, for which the “activation” value was 17.4% [at 83.8 µM, percent relative to cAMP agonist control].
In the case of `COc1ccc(S(=O)(=O)NC(CCSC)C(=O)NC2CCCCC2)cc1` (stereo not drawn) it was -1.6%; in that of `Cc1nnc(SCc2nnc(-c3ccc(Cl)cc3)o2)n1-c1ccccc1`, 4.23%; in that of `Cc1ccc(S(=O)(=O)Nc2ccc3cc([N+](=O)[O-])ccc3c2[N+](=O)[O-])cc1`, -7.83%.
In the case of `O=S(=O)(N/N=C/c1cccnc1)c1ccc(Cl)c(Cl)c1` it was 4.19% [at 17.1 µM, percent relative to cAMP agonist control]; in that of `COc1cccc(-n2ccn(CC(=O)NCc3ccc(C)cc3)c(=O)c2=O)c1`, 2.4% [at 83.8 µM, percent relative to cAMP agonist control].

Values taken from PubChem BioAssay (NCATS).
